# About 820 (0.2%) of roughly 410,000 compounds were called active. Roughly 2% stayed inconclusive and do not appear here. Calls follow the shape of the dose curve; as a rule, active = well fitted activation curve with a large enough effect; inconclusive = small, poorly fitted or top-dose-only effect; inactive = flat fitted curve, though single readings scatter; cell line not stated here. Many of the other results were omitted from the sample, so actives are more common in it than they were.
# Assay: A Quantitative High throughput Screen to Identify Chemical Modulators of PINK1 Expression; also: nearly all actives have a fitted effect of over 65% in size; as to activation (PINK1 increase): % of control where 0% means no effect
# Settings: PINK1 immunofluorescence, high-content cytometry, 24 h; series mostly up to 76.6 µM; activation (PINK1 increase): at the top concentration
# In short: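 Compound titrations (5 concentrations, 24 h) on a stable cell line; DMSO and CCCP controls. Endpoint: fixed-cell PINK1 immunofluorescence with mitochondrial, cell and nuclear markers, scanned by microplate cytometer.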
# Potency is read from the fitted curve at half-maximal effect.
Structure (SMILES),activation (PINK1 increase),Potency
COc1ccccc1-c1ccnc(-n2ncc(C(=O)NCCCN3CCOCC3)c2C)n1,0.284% (inactive),–
COc1ccc(CN2CCC3(CCC(CNC(=O)c4ccco4)O3)CC2)cc1OC (stereo not drawn),1.17% (inactive),–
COc1ccccc1CNc1cc(-c2ccccc2CN(C)C)ncn1,0.0313% (inactive),–
O=C(Nc1ccc([N+](=O)[O-])cc1)c1cnn2c1NC(=C1CC1)C=C2C(F)F,-0.0813% (inactive),–
Cc1nc2cc(NC(=O)[C@@H]3C[C@@H](Sc4ccccn4)CN3Cc3ccccc3C)ccc2s1,0.376% (inactive),–
Cc1ccc(OCC(O)CN2CCN(CC(O)COc3ccc(C)cc3Cl)CC2)c(Cl)c1 (stereo not drawn),–,11.2 µM (active)
C=C[C@](C)(O)CCC1C(=C)CCC2[C@@](C)(CO)CCC[C@@]12C (stereo partly drawn),6.03% (inactive),–
Cc1cccc2c3c(ccc12)C1=C(C(=O)C3=O)C(C)CO1 (stereo not drawn),8.81% (inactive),–
O=C(N/N=C/c1sc(N2CCCCC2)nc1-c1cccs1)c1cccnc1,–,20 µM (active)
COc1ccc2c(c1)CCc1cnc(-n3ncc(C(=O)NCCN4CCOCC4)c3C)nc1-2,1.37% (inactive),–
CN(C)c1ccc(C=Nc2ccc(/C=C/c3ccnc4ccccc34)cc2)cc1,-0.636% (inactive),–
CC1(C)Cc2ccccc2-c2c[nH]c(=O)n21,-0.443% (inactive),–
N#Cc1cccc(-c2ccc3ncnc(NCc4cccs4)c3c2)c1,-0.262% (inactive),–
O=C(NCC1Cc2cc(F)cc(-c3cnccn3)c2O1)C1COc2ccccc2O1 (stereo not drawn),0.603% (inactive),–
Cc1ccc(C(=O)Nc2nc(-c3ccccc3)ns2)cc1,14.4% (inactive),–
Cc1cc(-c2ccnc(-n3ncc(C(=O)NCCc4ccncc4)c3C)n2)c(C)s1,0.637% (inactive),–
COc1ccccc1C(=O)N[C@@H]1c2ccccc2C2(CCN(C(=O)c3csnn3)CC2)[C@H]1OC,-0.317% (inactive),–
Cc1c(C(=O)NCC2CCCN(C)C2)cnn1-c1nccc(-c2ccco2)n1 (stereo not drawn),0.569% (inactive),–
O=C(NNS(=O)(=O)c1ccc(F)cc1)c1ccc([N+](=O)[O-])cc1Cl,1.65% (inactive),–
N#C/C(=C/c1ccc(N2CCCCC2)o1)C(=O)NCCc1c[nH]c2ccccc12,–,11.2 µM (active)
CCOC(=O)c1c(NC(=O)c2ccc(S(=O)(=O)N(CC)CC)cc2)sc2c1CCCCC2,-1.12% (inactive),–
Cc1cnc(-n2ncc(C(=O)N3CCN(C(C)C)CC3)c2-c2ccco2)nc1-c1ccc(F)cc1,1.72% (inactive),–
Cc1ccc(CNC(=O)Nc2nnc([C@H]3C[C@H](O)[C@@H](CO)O3)s2)cc1,-0.0573% (inactive),–
C=CCSc1nsc(NC(=O)Nc2cccc(C(C)=O)c2)n1,–,15.8 µM (active)
O=S(=O)(NCCCN1CCOCC1)c1ccc(F)c(Cl)c1,4.27% (inactive),–
Cc1nn(Cc2ccc(F)cc2)c(C)c1NC(=O)c1cc(CC(C)C)on1,0.475% (inactive),–
CN1CCCCCC1C(=O)NCCN1Cc2ccccc2OC(c2ccsc2)C1 (stereo not drawn),-0.383% (inactive),–
COC(=O)c1ccccc1-c1cc(C)cc2c1OC(CNC(=O)C1CCOC1)C2 (stereo not drawn),-0.262% (inactive),–

# Source: PubChem BioAssay AID624263 (National Center for Advancing Translational Sciences (NCATS), 2012)
